# Assay outcomes: PubChem, The Scripps Research Institute Molecular Screening Center
# The list is not random: actives were taken first. Their share in the collection is about 3.5%.
# GPR151 activ – activates the human receptor GPR151. Q8TDV0. PathHunter beta-arrestin GPR151 cells, luminescence. activation, % at 11.2 µM. hit rate 1% among 650,000. AID 1508602; in the data active = activation above about 4.9%;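 also: 0% = median of compound wells and 100% = cells with positive control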
# Target sequence (Q8TDV0 whole entry, looked up): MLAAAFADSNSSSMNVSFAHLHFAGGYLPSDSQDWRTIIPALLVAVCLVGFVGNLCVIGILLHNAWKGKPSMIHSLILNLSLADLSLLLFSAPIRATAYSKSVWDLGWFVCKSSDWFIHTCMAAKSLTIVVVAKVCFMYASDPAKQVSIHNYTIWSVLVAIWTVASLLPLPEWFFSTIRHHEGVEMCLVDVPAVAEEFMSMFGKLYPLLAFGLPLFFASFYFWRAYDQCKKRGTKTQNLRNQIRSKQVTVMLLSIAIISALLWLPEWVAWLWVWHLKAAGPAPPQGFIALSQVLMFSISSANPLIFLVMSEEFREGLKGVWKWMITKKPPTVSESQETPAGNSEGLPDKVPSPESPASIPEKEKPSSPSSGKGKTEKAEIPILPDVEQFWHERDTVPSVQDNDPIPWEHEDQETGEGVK
# MITF inh – blocks human microphthalmia-associated transcription factor | AlphaScreen MITF homodimerization, bead proximity signal | inhibition, % at 2.6 µM | hit rate 0.91% among 650,000 | AID 1259374; in the data active = inhibition above about 50%;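 also: 0% = vehicle wells with protein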
# FBW7 act – human FBW7 E3 ligase activation, primary screen | Q969H0 | AlphaScreen FBW7–phospho-cyclin E peptide binding, activator screen | normalized activity (activation), % at 26.1 µM | hit rate 0.13% among 650,000; in the data active = normalized activity above about 1.9%;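 also: purified mutant Fbw7 with reduced substrate affinity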
# TEAD-YAP block – TEAD-YAP interaction inhibition; inhibition, % at 9.12 µM; HEK-TIYL cells, TEAD-Gal4/YAP UAS-luciferase luminescence; hit rate 1.4% among 640,000; in the data active = inhibition above about 32%;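 also: 0% = median of test compound wells and 100% = reference inhibitor wells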
# An asterisk follows results filed as active.
SMILES,GPR151 activ,MITF inh,FBW7 act,TEAD-YAP block
O=C(O)c1ccccc1C(=O)Nc1nc(-c2ccc(Br)cc2)cs1,0.7,0.0,2.1*,3.8
CCS(=O)(=O)N1CCCC(C(=O)N2CCc3ccccc3C2)C1 (stereo unspecified),0.4,5.4,0.2,4.1
NC(c1nc2ncc(-c3ccncc3)cc2[nH]1)c1ccc(F)cc1F (stereo unspecified),-0.5,45.5,3.5*,-10.8
Cc1n[nH]c(=O)nc1N/N=C/c1ccccc1O,-6.6,94.0*,-0.6,17.8
COC(=O)c1ccccc1N(Cc1ccccc1)S(=O)(=O)c1ccc(OC)cc1,-1.2,-0.9,0.0,51.1*
Cn1c(=O)c2c(nc(Cl)n2Cc2cccc(C(F)(F)F)c2)n(C)c1=O,0.7,18.4,0.5,36.6*
COc1ccc(C(=O)c2snc(NCc3ccccc3)c2N)cc1,0.7,4.8,0.0,-20.6
COc1cccc(/C=C2\Oc3ccc(O)cc3C2=O)c1O,-7.8,3.4,0.0,96.7*
COc1cc(C2NC(=S)NC(C)=C2C(=O)Nc2ccc(Cl)cc2)cc(OC)c1OC (stereo unspecified),2.0,-1.4,-0.1,6.8
COc1ccc(N2CC(C(=O)OCC(=O)Nc3ccccc3)CC2=O)cc1 (stereo unspecified),-0.2,-3.3,0.0,4.0
Cc1ccc(NC2C=CS(=O)(=O)C2)cc1C (stereo unspecified),-2.6,7.1,0.1,32.5*
CCCN1CCN(C(=O)c2cnc(N3CCN(c4ncccn4)CC3)c3ccccc23)CC1,-0.7,23.3,0.2,19.0
COc1cc2nc(Oc3ccccc3)nc(NCc3cccc(C(F)(F)F)c3)c2cc1OC,2.2,-1.7,-0.1,47.4*
COc1ccc(C(=O)Nn2c(SCc3ccc(F)cc3)nc3ccccc3c2=O)cc1,2.6,-8.2,0.0,51.6*
CC1C2(C)OC(=N)C(C#N)(C(c3ccc(F)cc3)O2)C1(C#N)C#N (stereo unspecified),-0.5,7.6,0.0,12.5
CCc1cc2c(=O)c(-c3ccc4c(c3)OCCO4)coc2cc1OCC(=O)O,-1.4,5.7,0.0,87.1*
COc1ccc(NC(=O)NCc2noc3ccccc23)c(OC)c1,0.9,-6.0,-0.2,2.9
OCCCNc1ccc2ncc(-c3ccccc3F)n2n1,1.1,-13.3,0.0,56.3*
CC(=O)NC(c1ccc(Cl)cc1Cl)c1ccc2cccnc2c1O (stereo unspecified),2.6,41.8,-1.0,89.3*
COc1ccc(N2CCN(Cc3ccsc3)CC2)cc1,-1.2,67.2*,0.6,-0.9
CCN(CC)C(=O)c1cn(CCC#N)nc1-c1ccc(F)cc1,-1.2,10.3,2.1*,-4.3
CCOC(=O)CSc1nnc(NC(=O)c2c(-c3ccccc3Cl)noc2C)s1,-0.6,11.9,-0.1,1.5
c1cc(-c2ccc3nc(-c4ccncc4)[nH]c3c2)ccn1,0.4,-5.5,-0.4,-43.3
Cc1ccc(-n2c(O)c(C=Nc3ccc(S(N)(=O)=O)cc3)c3ccccc3c2=O)cc1C,-0.8,0.6,-0.1,80.4*
O=C(NC1CC1)c1ccc2cncc(-c3ccccc3)c2n1,4.5,4.8,-0.2,50.6*
SMILES,GPR151 activ,MITF inh,FBW7 act,TEAD-YAP block
N#Cc1cc2c(=O)n3ccccc3nc2n(Cc2ccccc2)c1=NC(=O)c1ccc(F)cc1,-0.3,-8.2,0.1,8.2
Cc1ccccc1NS(=O)(=O)c1ccc(N2CCCC2=O)cc1,0.1,4.0,0.0,47.5*
COc1ccc(CN2CCN(Cc3ccccc3Br)CC2)cc1OC,-0.3,48.7,0.0,-1.2
Cc1ccc2[nH]c(=O)c(CN(CCO)S(=O)(=O)c3cccc4nsnc34)cc2c1,1.8,11.2,0.0,48.1*
Cn1nc(-c2ccc(Cl)cc2)cc1NC(=O)Cn1c2ccccc2c(=O)c2ccccc21,-0.5,-0.1,0.6,-2.5
Oc1ccc(Sc2ccc(O)cc2)cc1,-0.2,2.6,-0.2,-1.7
COc1ccc(C(=O)Nn2c(-c3cccc(C)c3)nc3ccccc3c2=O)cc1OC,1.0,-8.0,-0.1,-9.5
Cc1ccc(C2C(C#N)=C(N)Oc3c2ccc2cccnc32)cc1 (stereo unspecified),1.6,-0.2,0.0,37.4*
COC(=O)C1=C(C)NC2=C(C(=O)CC(c3cccs3)C2)C1c1cc(OC)ccc1OC (stereo unspecified),2.5,-5.3,0.0,33.4*
CCC(C)Nc1ncnc2c1cnn2-c1ccc(Cl)cc1 (stereo unspecified),-0.8,-2.4,-0.1,37.0*
Oc1c(C(Nc2ccc(Cl)cc2)c2ccccn2)ccc2cccnc12 (stereo unspecified),-0.2,68.7*,-1.7,15.9
CC(C)(C)c1ccccc1OCC(=O)NN,0.3,-4.7,-0.2,35.9*
CC(C)c1ccc(Nc2nc(CC(=O)O)cs2)cc1,1.0,-4.2,-0.1,-19.7
O=C(CSc1ncnc2sc3c(c12)CCC3)c1ccc(F)cc1,-0.6,9.6,0.2,-6.4
CC(c1ccccc1)C1CC(=O)N(c2ccc(Cl)cc2)C1=O (stereo unspecified),0.7,12.3,0.3,1.8
Oc1ccccc1/C=N/Nc1nc(-c2ccccc2)cs1,-1.0,3.0,-0.4,-33.7
COC(=O)c1ccc(C2Oc3c(OC)cccc3C3CC(c4cccc(OC)c4)=NN32)cc1 (stereo unspecified),-3.3,19.0,0.1,63.3*
CCC(C)N(C(=O)c1cccc([N+](=O)[O-])c1)C(C)CC (stereo unspecified),0.9,-75.6,2.0*,-2.0
O=C(N/N=C/c1c(O)ccc2ccccc12)c1ccc(F)cc1,-1.4,14.3,-0.2,75.6*
CCc1ccc(-n2c(C)cc(/C=C3\C(=N)N4N=C(C(C)C)SC4=NC3=O)c2C)cc1,-0.4,0.8,-0.1,-9.3
COc1cc(C(=O)O)cc(I)c1OC1CCCC1,0.6,-3.7,0.1,-2.3
O=C(NC1CC1)c1cccc(Nc2ccc3ncccc3c2)c1,0.7,7.7,0.1,-9.6
COc1ccc(CCNC(=O)c2cnc(Nc3ccc(-n4ccnc4)cc3)s2)cc1,0.6,4.4,0.0,-1.7
c1cncc(Nc2nc(NCCN3CCOCC3)c3ncn(C4CCCCC4)c3n2)c1,-1.3,-1.9,-0.1,42.4*
CCOCCCNCc1ccc(F)cc1Cl,-1.5,28.6,0.5,5.6
SMILES,GPR151 activ,MITF inh,FBW7 act,TEAD-YAP block
CCCC(c1nnnn1Cc1ccco1)N1CCN(C(=O)c2ccco2)CC1 (stereo unspecified),-0.6,-4.8,0.1,-3.1
CCCc1oc2ccc(NS(=O)(=O)c3ccc(C)cc3)cc2c1C(=O)OCC,0.3,17.4,0.1,57.1*
O=C1CCCC2=C1C(c1cccc(F)c1Br)n1c(nc3ccccc31)N2 (stereo unspecified),0.6,13.1,0.0,36.0*
N#C/C(=C\C=C\c1ccc([N+](=O)[O-])o1)c1nc2ccccc2[nH]1,-1.2,43.0,0.4,58.6*
CCOc1ccc(S(=O)(=O)NC2CC2)cc1,2.9,7.3,0.2,4.9
CC(=O)N1CCCC(C(=O)Nc2cccc(-c3ccc(F)cc3)c2)C1 (stereo unspecified),3.2,4.1,0.0,8.8
